Test results from ChEMBL document CHEMBL1201862, “PubChem BioAssay data set” (2004).
In all, about 400,000 compounds went through this assay and about 2,100 (0.53%) were called active. Roughly 14% stayed inconclusive and do not appear here. No rule for the calls is given here. What follows is part of a selection rich in actives, with near analogues and random picks from the rest.

Each compound was assayed against Ataxin-2 (Homo sapiens) (UniProt Q99700) (assay: qHTS for Inhibitors of ATXN expression.).
Format: functional

Chain of Ataxin-2 (Homo sapiens) (Q99700 whole entry): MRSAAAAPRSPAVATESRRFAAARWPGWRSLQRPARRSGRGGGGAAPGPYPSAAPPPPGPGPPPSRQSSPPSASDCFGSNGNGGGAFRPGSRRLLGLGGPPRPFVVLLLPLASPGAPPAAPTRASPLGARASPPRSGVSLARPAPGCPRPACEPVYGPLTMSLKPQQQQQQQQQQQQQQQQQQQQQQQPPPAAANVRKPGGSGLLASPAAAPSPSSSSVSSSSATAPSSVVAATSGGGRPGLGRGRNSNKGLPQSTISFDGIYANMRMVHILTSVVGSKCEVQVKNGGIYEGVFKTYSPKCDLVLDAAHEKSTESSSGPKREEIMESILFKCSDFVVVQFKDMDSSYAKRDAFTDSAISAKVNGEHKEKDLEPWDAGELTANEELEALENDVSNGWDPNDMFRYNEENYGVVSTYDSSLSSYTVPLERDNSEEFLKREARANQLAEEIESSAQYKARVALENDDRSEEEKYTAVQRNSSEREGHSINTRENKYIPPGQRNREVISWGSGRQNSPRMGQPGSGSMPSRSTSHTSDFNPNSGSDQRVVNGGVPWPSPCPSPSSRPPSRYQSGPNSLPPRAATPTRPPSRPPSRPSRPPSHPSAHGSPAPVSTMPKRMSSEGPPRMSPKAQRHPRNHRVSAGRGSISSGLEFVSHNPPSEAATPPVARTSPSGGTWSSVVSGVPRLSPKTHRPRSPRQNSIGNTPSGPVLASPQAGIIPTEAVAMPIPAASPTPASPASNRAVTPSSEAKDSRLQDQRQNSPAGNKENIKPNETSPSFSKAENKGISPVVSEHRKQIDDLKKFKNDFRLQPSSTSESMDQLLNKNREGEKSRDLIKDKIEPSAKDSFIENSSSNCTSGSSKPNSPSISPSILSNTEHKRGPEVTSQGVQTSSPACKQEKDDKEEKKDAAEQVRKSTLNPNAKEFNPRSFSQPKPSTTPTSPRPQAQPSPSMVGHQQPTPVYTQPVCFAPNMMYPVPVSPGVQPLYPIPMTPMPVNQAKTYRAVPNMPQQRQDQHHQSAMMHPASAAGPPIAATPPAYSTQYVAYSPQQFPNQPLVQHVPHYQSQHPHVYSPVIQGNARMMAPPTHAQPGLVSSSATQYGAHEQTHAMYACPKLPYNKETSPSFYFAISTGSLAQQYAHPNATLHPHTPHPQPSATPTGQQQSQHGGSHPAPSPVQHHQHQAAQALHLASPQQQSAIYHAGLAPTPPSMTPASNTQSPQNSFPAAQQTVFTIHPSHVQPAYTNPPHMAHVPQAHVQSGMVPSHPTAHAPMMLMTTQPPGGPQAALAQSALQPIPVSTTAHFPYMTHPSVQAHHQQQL

Structure (SMILES)	Potency
O=C/C(=N\Nc1ccccc1)C(=O)c1ccc(Cl)cc1	9.47 µM (active)
O=C(NC1CCN(Cc2ccccc2)CC1)c1ccccc1Cl	inactive
CC1=C/C(=N\OS(=O)(=O)c2ccccc2)C=CC1=O	31.6 µM (active)
CCCN(CC(=O)Nc1ccc(F)c(F)c1F)C(=O)Cc1ccc(OC)c(S(=O)(=O)N2CCOCC2)c1	inactive
CCOC(CN=c1nc(N(C)C)ss1)OCC	29.9 µM (active)
CC(C)(C)c1ccc(C2Sc3ccccc3NC3=C2C(=O)c2ccccc23)cc1 (centres undefined)	39.8 µM (active)
COc1ccccc1C(=O)N(Cc1cc2cc3c(cc2nc1N(C)C)OCO3)CC1CCCO1 (centres undefined)	inactive
COc1ccc(OC)c([N+](=O)[O-])c1C(N)=O	inactive
Cc1nc2nc(C)n(CCN3CCOCC3)c(=O)c2c(-c2cccc([N+](=O)[O-])c2)c1C(=O)CCCCCCCCCCN1CCC(c2ccccc2)(c2ccccc2)CC1	13.4 µM (active)
Cc1cc(C(=O)COC(=O)Cc2c(F)cccc2Cl)c(C)n1C	inactive
COC(=O)c1nc2ccc(N3CCOCC3)cc2c(C)c1C(=O)OC	inactive
CCCCOc1ccc(N(CC(=O)NCc2ccco2)C(=O)CCC(=O)Nc2nccs2)cc1	inactive
Cn1cc(C(=O)CCl)c2ccccc21	35.5 µM (active)
O=C1Nc2ccc(S(=O)(=O)NCCCO)c3cccc1c23	inactive
CCc1c(C)c2cc3c(c(C)c2oc1=O)OCN(CCc1ccc(OC)c(OC)c1)C3	inactive
COc1cc2c(C#CCCCO)c(-c3ccc(C#N)cc3)oc(=O)c2cc1OC	inactive
CC(C)C(C)NC(=O)CSc1nnc(-c2c[nH]c3ccccc23)o1 (centres undefined)	inactive
CN(C)CCOCCOc1ccc(Cl)c2ccccc12	inactive
Cc1ccc2nc(Cl)nc(-c3ccccc3)c2c1	inactive
Cc1ccc2cccnc2c1N	inactive
COCCN=C(S)N1CCN(c2cccc(C(F)(F)F)c2)CC1	inactive
Cc1ccc(C)c(-n2c3nc(=O)n(C)c(=O)c-3cc3ccccc32)c1	inactive

Structure (SMILES)	Potency
CCCCC[C@H]1CN(C2CCCCC2)C(=O)[C@@H]1CC(=O)NCc1ccccc1	39.8 µM (active)
CN(C)S(=O)(=O)c1ccc2[nH]cc(/C=C/c3nc4ccccc4c(=O)n3-c3ccccc3)c2c1	inactive
Cc1c(NC(=O)C(C)OC(=O)c2cccc(S(=O)(=O)N3CCOCC3)c2)c(=O)n(-c2ccccc2)n1C (centres undefined)	inactive
CCOC(=O)c1cc2c(=O)n3ccccc3nc2n(C)/c1=N\C(=O)c1c(-c2c(F)cccc2Cl)noc1C	inactive
O=C(CSc1nnnn1C1CC1)N1CCN(c2ccc(O)cc2)CC1	inactive
O=S1(=O)C=C(Sc2nnc(-c3ccccc3)o2)c2ccccc21	11.2 µM (active)
CCOc1cc(/C=N/NC(=O)C(C)Sc2ccccc2)ccc1O (centres undefined)	inactive
CCOC(=O)C1=C(C)NC(=O)NC1c1ccc(N2CCC(c3ccccc3)=N2)cc1 (centres undefined)	inactive
O=C1N=C(N2CCCCC2)S/C1=C\c1ccc(Br)cc1	inactive
O=C(Oc1ccc2ccc(=O)oc2c1)c1cccs1	inactive
N#C/C(=C\c1cccnc1)c1nc2ccccc2[nH]1	inactive
COc1cccc(Nc2nc(N)c([N+](=O)[O-])c(NCc3ccccc3)n2)c1	31.6 µM (active)
CCC(CC)COC(=O)C1=C(C)NC(=O)NC1c1ccc([N+](=O)[O-])cc1 (centres undefined)	inactive
CCCCN(C(=O)c1ccc2ccccc2c1)c1c(N)n(CCCC)c(=O)[nH]c1=O	inactive
Cc1ccc(S(=O)(=O)NCCNc2ccc(Br)c(C)c2)cc1	inactive
CC(C)OC(=O)CSc1nnc(COc2ccc([N+](=O)[O-])cc2)n1C	inactive
CN1CCN(/C=N/c2nc3ccccc3nc2N2CCCC2)CC1	inactive
Cc1ccc(NC(=O)CSc2c3c(nc4ccccc24)CCCC3)cc1F	35.5 µM (active)
CC(=O)c1cccc(NC(=O)C(C)OC(=O)c2cccc(S(=O)(=O)N3CCN(C)CC3)c2)c1 (centres undefined)	inactive
O=C(Cn1ncc2c1-c1ccccc1OC2)Nc1ccc(Cl)cn1	inactive
N#Cc1ncc(Cc2ccccc2)nc1C#N	39.8 µM (active)
CCn1cnc2c1c(=O)n(CC(=O)NN)c(=O)n2Cc1ccccc1	inactive

Structure (SMILES)	Potency
COc1ccc2cc(-c3nc4ccc(C(=O)O)cc4[nH]3)c(=O)oc2c1	inactive
Cc1occc1C(=O)NNC(=O)Nc1ccc(Cl)c(Cl)c1	inactive
CCN(Cc1ccccc1)C(=O)CSc1ccccc1C(=O)O	inactive
Oc1ccc(C23CC4CC(CC(C4)C2)C3)cc1O	39.8 µM (active)
Cc1ccc(S(=O)(=O)c2c(C)nn(C(C)(C)C)c2OC(=O)C(C)C)cc1	inactive
COc1ccc(/C=C/C(=O)Nc2ccc(Cl)c(Cl)c2)cc1OC	31.6 µM (active)
N=c1c(C(=O)NC2CCCCC2)cc2c(=O)n3ccccc3nc2n1Cc1ccccc1	inactive
Cc1ccc([C@H]2C[C@@H](O)[C@H](n3cc(-c4ccc(F)cc4)nn3)CN2C(=O)C2CCCCC2)cc1	22.4 µM (active)
CC(C)(C)c1nc(SCC(=O)NCc2cccs2)c2ccccc2n1	inactive
Cc1ccc(CNC(=O)CN(c2ccc(C(C)C)cc2)S(=O)(=O)c2c(C)n[nH]c2C)cc1	35.5 µM (active)
Cc1cccc(N2CCN(C(=O)c3cc4c(=O)n(C)c5ccccc5c4n3C)CC2C)c1 (centres undefined)	39.8 µM (active)
CN(C)CCCN(C(=O)c1ccc2c(c1)CCCC2)c1nc2ccc(Cl)cc2s1	31.6 µM (active)
CCCn1c(O)nnc1SCC(=O)N(C1CCCCC1)C1CCS(=O)(=O)C1 (centres undefined)	inactive
CN(C)c1ccc(/C=N/NC(=O)c2ccc3[nH]cnc3c2)cc1	inactive
O=C(Cn1c(=O)c(=O)n(Cc2ccccc2)c2ccc(Cl)cc21)NCC1CCCO1 (centres undefined)	inactive
COc1ccc2oc(=O)c(-c3cn4ccc(C)cc4n3)cc2c1	inactive
Cc1cc(C)c2c(CC(=O)O)c(C)[nH]c2c1	inactive
OC(CN1C2=NCCCN2c2ccccc21)c1ccc2c(c1)OCO2 (centres undefined)	inactive
CC1CCN(S(=O)(=O)c2ccc(NC(=O)CN3CCCC3)cc2)CC1	inactive
C=C(C)CNC(=O)c1ccc2nc(Cc3ccc(OC)cc3)oc2c1	inactive
